Screens from PubChem BioAssay.
CD40 NFkB inh – CD40 pathway inhibition in BL2 cells | AID 1053188 | BL2 NF-kB luciferase reporter, CD40L-induced, 4 h | 0.94% of 83,000 active | inhibition, % at 10 µM;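 active = mean inhibition of at least 50% with a set share of replicates also reaching that level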;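 also: 0% = neutral control wells and 100% = IKK inhibitor VII at 50 µM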
Active calls of the source: *; [ ] = dose if it differs, or a comment. The full list was thinned out, with hits kept by preference.

SMILES	CD40 NFkB inh
O=C(Nc1cccc2cccnc12)c1ccc2c(c1)OCCO2	-39.5
CNC[C@H]1Oc2ccc(NS(C)(=O)=O)cc2CC(=O)N(C)C[C@@H]1C	16.1
CCCNC(=O)N1CC2(C1)CN(C(=O)Nc1ccc(F)cc1)[C@@H](CO)c1[nH]c3cc(OC)ccc3c12	-10.3[25 µM]
C[C@H]1CN([C@@H](C)CO)C(=O)c2ccccc2-c2ccccc2CO[C@@H]1CN(C)C(=O)c1ccccc1	-5.4
CN1CCN(C(=O)C[C@H]2CC[C@H]3[C@H](COc4ccc(NC(=O)C5CCCC5)cc4C(=O)N3C)O2)CC1	8.9
O=C(Nc1ccc(NC(=O)c2cccs2)cc1)c1ccc2c(c1)OCCO2	3.4
COc1cc(CN2CC3(CCN(S(=O)(=O)c4cn(C)cn4)CC3)c3c(n(C)c4cc(OC)ccc34)[C@H]2CO)cc(OC)c1	4.5[25 µM]
CCCCn1c(NC(C)=O)c(C#N)c2nc3ccccc3nc21	-0.6
C[C@@H](O)C#Cc1cnc2c(c1)C(=O)N([C@@H](C)CO)C[C@H](C)[C@@H](CN(C)Cc1cccc(C(=O)O)c1)O2	0.7[25 µM]
COc1ccc2c3c([nH]c2c1)[C@@H](CO)N(C(=O)Nc1ccc(F)cc1)CC31CN(Cc2cc(F)ccc2F)C1	39.5[25 µM]
O=C(COC(=O)c1cccs1)c1ccc2ccccc2c1	-83.3
CN1C[C@@H]2[C@H](c3ccccc31)[C@H](CO)N2C(=O)Nc1ccccc1Cl	12.5[25 µM]
C/C=C/c1ccc([C@H]2[C@@H](CO)N(C(C)=O)[C@@H]2CN(CCC)C(=O)C2CCC2)cc1	16.1[25 µM]
c1cnc2c(c1)ccc1cccnc12	-5.1
O=C(COC(=O)c1ccccc1[N+](=O)[O-])c1ccc2c(c1)OCO2	88.0*
CCCN(C)C[C@H]1OCCCC[C@@H](C)Oc2ccc(NC(=O)CCCN(C)C)cc2C(=O)N([C@@H](C)CO)C[C@H]1C	-10.5[25 µM]
CCSc1nc2c([nH]1)c(=O)n(C)c(=S)n2C	0.2
O=C(C[C@@H]1C[C@@H]2c3cc(NC(=O)Nc4ccccc4)ccc3O[C@@H]2[C@@H](CO)O1)NCCN1CCCCC1	1.8[25 µM]
COc1ccc(S(=O)(=O)N(C)C[C@H]2Oc3ccc(NC(=O)Nc4ccc(C(F)(F)F)cc4)cc3C(=O)N([C@@H](C)CO)C[C@H]2C)cc1	60.6*[25 µM]
CCC(=O)NC[C@@H]1[C@@H](c2ccc(C3=CCCC3)cc2)[C@@H](CO)N1CC1CC1	-3.6[25 µM]
CCCN(CCC)CC1CCCCN1CCNC(=O)N1c2ccccc2C(=O)Nc2cccnc21 (centres undefined)	-15.2[25 µM]
Cc1ccccc1OCC(=O)Nc1cccc(C(=O)O)c1	91.2*
COc1ccc(-c2ccc3c(c2)[C@H]2[C@H](CCN2C(=O)C2CC2)[C@H](CO)N3C)cc1	-4.7
c1ccc(OCCSc2nnc3sc4ccccc4n23)cc1	86.7*
COc1ccc(C=C(C(=O)c2ccccc2)C(=O)c2ccccc2)cc1	-98.6
SMILES	CD40 NFkB inh
O=C(C1CCCC1)N1CC(=O)N2[C@H](CO)[C@@H](c3ccc(C#CCc4ccccc4)cc3)[C@H]2C1	42.6
CC(C)C1CC(N(C)C)=CC(=S)N1 (centres undefined)	30.4*
c1ccc(CCc2nc(-c3ccccn3)no2)cc1	-79.8
N#C[C@H]1[C@@H](c2ccc(C#CC3CC3)cc2)[C@@H](CO)N1C(=O)c1cccc(F)c1	2.0
CN(C)C(=O)C(CCN1CCC(O)(c2ccc(Cl)cc2)CC1)(c1ccccc1)c1ccccc1	50.1*
CC(C)C#Cc1ccc([C@@H]2[C@H](CO)N3C(=O)CN(C(=O)NC4CCCCC4)C[C@@H]23)cc1	-2.0
Cc1nc2c(=O)n(C)c(=O)n(C)c2nc1Cl	105.3*
CC=Cc1ccc2n(c1=O)C[C@H]1[C@H](CO)[C@@H](C(=O)NC3CCC3)[C@@H]2N1Cc1ccncc1 (mixture of isomers)	-3.6
Cc1ccc(NC(=O)Nc2ccc3c(c2)C(=O)N(C)[C@@H]2CC[C@H](CC(=O)NCC(F)(F)F)O[C@@H]2CO3)cc1	11.9[25 µM]
COCC(=O)N1[C@H](C#N)[C@@H](c2ccccc2-c2cccc(C)c2)[C@@H]1CO	-4.6[25 µM]
COc1ccc(CN(C)C[C@H]2Oc3ccc(NS(=O)(=O)c4ccc(Cl)cc4)cc3CC(=O)N([C@@H](C)CO)C[C@@H]2C)cc1	13.1
CO[C@@H]1CN(C)C(=O)c2ccc(NS(C)(=O)=O)cc2OC[C@@H](C)N(C(=O)C2CCCC2)C[C@@H]1C	-24.0
CC(C)NC(=O)N(C)C[C@@H]1Oc2ccc(N(S(C)(=O)=O)S(C)(=O)=O)cc2C(=O)N(C)C[C@@H]1C	1.1
C[C@H]1CN([C@@H](C)CO)C(=O)c2ccccc2-c2ccccc2CO[C@H]1CN(C)Cc1ccc(C(=O)O)cc1	-3.0
CCN(Cc1ccccc1)S(=O)(=O)c1ccc(C(=O)N(CCCN(C)C)c2nc3cc4c(cc3s2)OCCO4)cc1	16.0
C[C@@H]1CN([C@H](C)CO)C(=O)c2ccccc2-c2ccccc2CO[C@@H]1CN(C)C(=O)CCC(F)(F)F	-16.0[25 µM]
COc1ccc(Sc2nnc(-c3ccccc3)cc2C#N)cc1	1.3
CO[C@@H]1CN(C)C(=O)c2ccc(NC(=O)c3ccccc3F)cc2OC[C@H](C)N(C)C[C@H]1C	-1.4[25 µM]
N#C[C@H]1[C@@H](c2ccccc2C2=CCCC2)[C@@H](CO)N1C(=O)c1cccc(F)c1	1.7[25 µM]
Cc1ccc(-c2ccc(C3[C@@H]4CN(Cc5ccccc5)C[C@H]3N4)cc2)cc1 (some centres undefined)	3.3[25 µM]
COc1cccc(S(=O)(=O)N[C@@H]2CC[C@H](CC(=O)NC3Cc4ccccc4C3)O[C@@H]2CO)c1	-3.4[25 µM]
COc1cccc(CN2CC3(CN(C)C3)c3c(n(C)c4cc(OC)ccc34)[C@@H]2CO)c1	-11.7[25 µM]
CCOC(=O)C1CCN(c2ccc(-c3cccs3)nn2)CC1	57.3*
CC(C)NC(=O)Nc1cccc2c1O[C@H](CN(C)C)[C@@H](C)CN(C)C2=O	-2.5
C[C@H](CO)N1C[C@H](C)[C@H](CN(C)C(=O)Nc2cccc(Cl)c2Cl)OCc2ccccc2-c2c(n(C)c3ccccc23)C1=O	65.2*[25 µM]
SMILES	CD40 NFkB inh
CCOC(=O)c1c(-c2ccc(C)o2)csc1NC(=O)CN1CCN(CC)CC1	-2.2
O=C(Nc1nc(-c2ccc3c(c2)OCCO3)cs1)c1ccco1	-4.8
c1ccc(OCCSc2nnnn2-c2ccccc2)cc1	-20.1
C[C@@H]1CN([C@H](C)CO)C(=O)c2cc(NS(=O)(=O)c3cn(C)cn3)ccc2O[C@H]1CN(C)S(=O)(=O)c1ccc(F)cc1	-8.9[25 µM]
C[C@@H]1CN([C@H](C)CO)C(=O)c2cc(NS(=O)(=O)c3cccs3)ccc2O[C@H]1CN(C)Cc1ccc(C(=O)O)cc1	-7.9[25 µM]
N#C[C@@H]1[C@H](c2ccccc2-c2cccc(F)c2)[C@H](CO)N1C(=O)NC1CCCC1	15.2
CCCC(=O)NNC(=O)CCC(=O)Nc1ccccc1Cl	8.5
COc1ccccc1-c1cnn2c(NCCc3ccccc3)cc(C)nc12	-52.9
CC(=O)N(c1ccccc1)C1CC(C)N(C(=O)c2ccccc2)c2ccccc21 (centres undefined)	11.9
O=C(COC(=O)c1ccccc1[N+](=O)[O-])c1ccc(C2CCCCC2)cc1	90.8*
COc1cccc(-c2ccc(C3[C@H]4CNC[C@@H]3N4S(=O)(=O)c3cccc(Cl)c3)cc2)c1 (some centres undefined)	-27.6
O=C(C[C@@H]1C[C@@H]2c3cc(NC(=O)Nc4ccc(C(F)(F)F)cc4)ccc3O[C@@H]2[C@@H](CO)O1)NCc1cccnc1	2.9[25 µM]
O=C(NC1CC1)c1cccc(NC(=O)c2cn3ccccc3n2)c1	-90.0
CC(C)NC(=O)N(C)C[C@@H]1Oc2ccc(N)cc2CC(=O)N(C)C[C@H]1C	1.4
